Results: PubChem BioAssay (NCI)
The panel holds about 79,000 compounds, 15% with a hit somewhere; the sample as a whole holds those more often. Cut-off read from the data, not from the text of the source: active = growth inhibition above about 70%; inactive = the rest. Where a SMILES comes first, the peptide text is derived from it. The star is where a group is joined. Boc = CC(C)(C)OC(=O)*; Bn = c1ccc(C*)cc1

Assays:
[1] = NCI Yeast Anticancer Drug Screen. Data for the rad50 strain (AID 155);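 note: 0% = growth of vehicle-only cultures of the same strain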; settings: S. cerevisiae rad50 strain growth inhibition; at 50.0 µM; stronger effect = higher value
In short: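 Vehicle-treated cultures provide the reference for the growth inhibition reported for compound-exposed, repair-deficient yeast.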

[2] = NCI Yeast Anticancer Drug Screen. Data for the mec2-1 strain (AID 157); settings: S. cerevisiae mec2-1 strain, at 50.0 µM, stronger effect = higher value
In short: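 Strain: mec2-1 (DNA repair/cell cycle alteration). Compound exposure, then growth measured; inhibition expressed relative to vehicle.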

[3] = NCI Yeast Anticancer Drug Screen. Data for the sgs1 mgt1 strain (AID 161);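 note: 0% = growth of cultures given vehicle only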; settings: S. cerevisiae sgs1 mgt1 strain, at 50.0 µM, stronger effect = higher value
In short: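 Genetically altered yeast, compound exposure, growth inhibition relative to vehicle.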

[4] = NCI Yeast Anticancer Drug Screen. Data for the cln2 rad14 strain (AID 165);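 note: 0% = growth equal to vehicle treated cultures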; settings: S. cerevisiae cln2 rad14 strain, at 50.0 µM, stronger effect = higher value
In short: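 Compounds are applied to the cln2 rad14 yeast strain, and growth is then compared with that of vehicle-treated cultures to give inhibition.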

[5] = NCI Yeast Anticancer Drug Screen. Data for the bub3 strain (AID 167); settings: S. cerevisiae bub3 mutant strain, at 50.0 µM, stronger effect = higher value
In short: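 Mutant yeast screening strain plus compound; vehicle-treated cultures serve as the 0% inhibition reference.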

[6] = NCI Yeast Anticancer Drug Screen. Data for the mlh1 rad18 strain (AID 175); settings: S. cerevisiae mlh1 rad18 strain growth inhibition; at 50.0 µM; stronger effect = higher value
In short: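 Read-out is yeast growth inhibition, calculated against vehicle-only controls. The compound was applied to a strain engineered with DNA damage repair alterations.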

Measured: growth inhibition

COc1ccc(Cc2cc(O)c(OC)cc2O)cc1
inactive: [1] 5.55% | [2] 17.1% | [3] 38.4% | [4] -22.2% | [5] -3.75% | [6] 26.8%

COP(=O)(OC)C(Cc1cn(C(C)=O)c2ccccc12)C(=O)O (stereo not drawn)
inactive: [1] -53.3% | [2] -69.5% | [3] -56.8% | [4] -25.1% | [5] -27.4% | [6] -37.5%

COc1ccc(OC)c2c(NCCNCCO)cc(NCCNCCO)nc12
inactive: [1] 15.2% | [2] -4.75% | [3] -15.7% | [4] 0% | [5] -3.2% | [6] 7.5%

S=C(Oc1ccccc1)Oc1ccc2ccccc2c1
inactive: [1] 9.7% | [2] -6.8% | [3] -9.7% | [4] -6.55% | [5] 15.3% | [6] -11.6%

c1ccc(-c2nnnn2-c2ccccc2)cc1
inactive: [1] -0.5% | [2] -2.8% | [3] 7.9% | [4] -7.5% | [5] 5.4% | [6] 17.7%

CC(=O)Nc1cccc(F)c1
inactive: [1] -35.1% | [2] 1.1% | [3] -25.4% | [4] -22.2% | [5] -13.8% | [6] -38.1%

CCCCCC(=O)OCCOC
inactive: [1] -3.4% | [2] -15.2% | [3] -8.45% | [4] -46% | [5] -38.1% | [6] -13.7%

CCCCCC/C=C\CCCCCCCCCc1cccc(OC)c1O
inactive: [1] 18.4% | [2] 6.65% | [3] -4.3% | [4] 14.5% | [5] 7.8% | [6] 11.7%

Cc1ccccc1Nc1nc2ccccc2nc1NS(=O)(=O)c1ccccc1
inactive: [1] 5.1% | [2] 0% | [3] 5.85% | [4] -0.8% | [5] 18.1% | [6] -58.4%

CC(C)N1CCC(OC(=O)Nc2ccccc2)C1 (stereo not drawn)
inactive: [1] 3.85% | [2] 5.6% | [3] -7.75% | [4] -27.1% | [5] -14.5% | [6] 8.35%

COc1cc2ccc1-c1cc(ccc1O)CC1c3cc4c(cc3CCN1C)Oc1c(OC)cc3c(c1O4)C(C2)N(C)CC3 (stereo not drawn)
inactive: [1] 1% | [2] -7.15% | [3] -18.5% | [4] -1.7% | [5] -6.15% | [6] 0.25%

CCN(CC)c1ccc(NC(C)=O)c(C)c1
inactive: [1] -16.2% | [2] 21.1% | [3] 9.65% | [4] -15.8% | [5] 18.1% | [6] 3.3%

COC(=O)C(CC(C)C)NC(=O)CNC(=O)C(Cc1ccc(OCc2ccccc2)cc1)NC(=O)C(COCc1ccccc1)NC(=O)OC(C)(C)C (stereo not drawn) (Boc-S(Bn)Y(Bn)GL-OMe; configuration not given here)
inactive: [1] -26.8% | [2] -22.6% | [3] -23.8% | [4] 11.8% | [5] 2.65% | [6] -10.5%

CCCC(O)CNCc1ccc2ncccc2c1 (stereo not drawn)
inactive: [1] -20.4% | [2] -4.2% | [3] 2.1% | [4] -66.8% | [5] -4.35% | [6] -23.4%

COC1CC(C)OC(OC2C(C)/C=C/C(=O)OC(C)C(COC3OC(C)C(O)C(OC)C3OC)C3OC3/C=C/C(=O)C(C)(O)CC2C)C1O (stereo not drawn)
inactive: [1] 1.55% | [2] -5.25% | [3] 3.55% | [4] 1.5% | [5] 5.25% | [6] 5%

CC1(C)C2CCC1(C)C(S)C2 (stereo not drawn)
inactive: [1] 7.5% | [2] -1% | [3] -2.75% | [4] -57.1% | [5] -2% | [6] 11.9%

Cc1ccc(NC(=O)Nc2ccccc2Cl)cc1Cl
inactive: [1] 12.6% | [2] 17.5% | [3] 6.1% | [4] -20.4% | [5] 4.75% | [6] -4.55%

CCOC(=O)C1C/C2=C(/CCCCCCCCCC2)SCCCS1 (stereo not drawn)
inactive: [1] 4.35% | [2] 5.2% | [3] -9% | [4] 2.15% | [5] -13.7% | [6] -23.7%

NCCCCCC(N)=O
inactive: [1] 45% | [2] 32.5% | [3] 38.8% | [4] 21.2% | [5] 33.5% | [6] 33.1%

CCOC(=O)/C=C/C(=O)O.[Cu+2]
inactive: [1] 5.2% | [2] -14.3% | [3] -4% | [4] -13.7% | [5] -17.2% | [6] 11.9%

CC(C)CC(=O)NC(Nc1ccc(S(=O)(=O)Nc2ncccn2)cc1)(C(F)(F)F)C(F)(F)F
inactive: [1] -2.9% | [2] -9.95% | [3] 14.3% | [4] 20.6% | [5] -5.8% | [6] 6.8%

Cc1cc(Sc2ccccc2)nc2ccccc12
inactive: [1] 8.5% | [2] -12.2% | [3] 41.6% | [4] 4.1% | [5] 48.5% | [6] 12.3%

O=P(NC1CCCCC1)(NC1CCCCC1)NC1CCCCC1
inactive: [1] 19.1% | [2] -1.75% | [3] -0.75% | [4] 12.1% | [5] 12.8% | [6] 14.2%

CCCCCCCCCCCCCCNCCCCCCCCCCCCCC
inactive: [1] 21% | [2] -9% | [3] 23.8% | [4] 32.2% | [5] 17.1% | [6] 17.4%

Nc1cnccn1
inactive: [1] 1.55% | [2] 4.1% | [3] 0.75% | [4] -4.3% | [5] 9.3% | [6] -10.6%

CC1=C(C(=O)NN)CC/C1=N\N
inactive: [1] -25.4% | [2] -18.8% | [3] -11.5% | [4] -10.6% | [5] -9.3% | [6] -10.6%

COc1ccc(/C=C\c2cc(OC)c(OC)c(OC)c2)cc1OC(=O)CC(N)C(=O)O (stereo not drawn)
inactive: [1] -19.6% | [2] -10.3% | [3] -8.65% | [4] -6.65% | [5] -1.55% | [6] -5.8%

COC(=O)/C(C#N)=C/c1ccc2c(c1)OCO2
inactive: [1] 12.4% | [2] 7.65% | [3] 16.1% | [4] 11.2% | [5] 35.9% | [6] 28.2%

Nc1cc(S(=O)(=O)O)nc(N)[n+]1[O-]
inactive: [1] 1.55% | [2] -1.8% | [3] 1.9% | [4] -36.3% | [5] -13.3% | [6] 2.8%

CSc1cnc(N)s1
inactive: [1] 14.6% | [2] 14.8% | [3] 3% | [4] -13.1% | [5] -2.45% | [6] 32.4%

CCOC(=O)C1CCCCN1C(=O)OCc1ccccc1 (stereo not drawn)
inactive: [1] -6.95% | [2] -1.75% | [3] 0.75% | [4] -8.05% | [5] 20.9% | [6] -42.3%

Nc1ncc(Cl)c(NCC2(CO)CC(CCc3ccccc3)C2)n1 (stereo not drawn)
inactive: [1] -4.7% | [2] -19.1% | [3] -11.6% | [4] -1.15% | [5] -37% | [6] 2.35%

C=CCNCC(O)C(F)(F)C(F)(F)C(F)(F)C(F)(F)C(F)(F)C(F)(F)F (stereo not drawn)
inactive: [1] 22.5% | [2] 28.9% | [3] 32.1% | [4] -6.9% | [5] 7.55% | [6] 27.6%

CC(C)C(/C=C/c1ccccc1)=N\NC(=S)NN
inactive: [1] -5.25% | [2] -5.9% | [3] 17.1% | [4] 13.4% | [5] 26.6% | [6] 32.4%

NNC(=O)CCCCCCO
inactive: [1] 5.3% | [2] 16.3% | [3] 10.1% | [4] 27.6% | [5] 18.3% | [6] 7.45%

Cc1cc(C)c2ccc(NC(=O)CCC(=O)O)nc2n1
inactive: [1] -15.1% | [2] -32.5% | [3] 7.45% | [4] 10.7% | [5] -27.4% | [6] -13.4%

C1=C(c2ccccc2)N(c2ccccc2)N=C(c2ccccc2)C1
inactive: [1] 0.85% | [2] -19.7% | [3] 6% | [4] -10.4% | [5] -1.65% | [6] 18.6%

CC1OC(OC2CCC3(C)C(CCC4C3CC(O)C3(C)C(C5=CC(=O)OC5)CCC43O)C2)CC(O)C1OC1CC(O)C(OC2CC(O)C(OC3OC(CO)C(O)C(O)C3O)C(C)O2)C(C)O1 (stereo not drawn)
inactive: [1] 16.4% | [2] -7.7% | [3] -0.4% | [4] 4.35% | [5] 10.6% | [6] 20.1%
